Reference: PubChem BioAssay AID1851 (National Center for Advancing Translational Sciences (NCATS), 2009)
The whole screen tested about 16,000 compounds, of which about 4,000 (25%) were called active. Not shown: some 26% with an inconclusive outcome. These entries were drawn from the full list. A number with no mark means an inactive call. Calls follow the shape of the dose curve; as a rule, active = well fitted curve in the direction sought with a large enough effect; inconclusive = small, poorly fitted or top-dose-only effect, or effect the other way; inactive = no such curve, though single readings can be large or run the other way.

Each compound was assayed against Cytochrome P450 2C9 (Homo sapiens) (UniProt P11712) (assay: Cytochrome panel assay with activity outcomes). Settings: recombinant CYP, pro-luciferin dealkylation, luminescence, p450-cyp2c9; series mostly up to 57.1 µM.
% is scaled to controls: 0 for no effect and ±100 for the full control effect.

Chain of Cytochrome P450 2C9 (Homo sapiens) (P11712 whole entry, looked up): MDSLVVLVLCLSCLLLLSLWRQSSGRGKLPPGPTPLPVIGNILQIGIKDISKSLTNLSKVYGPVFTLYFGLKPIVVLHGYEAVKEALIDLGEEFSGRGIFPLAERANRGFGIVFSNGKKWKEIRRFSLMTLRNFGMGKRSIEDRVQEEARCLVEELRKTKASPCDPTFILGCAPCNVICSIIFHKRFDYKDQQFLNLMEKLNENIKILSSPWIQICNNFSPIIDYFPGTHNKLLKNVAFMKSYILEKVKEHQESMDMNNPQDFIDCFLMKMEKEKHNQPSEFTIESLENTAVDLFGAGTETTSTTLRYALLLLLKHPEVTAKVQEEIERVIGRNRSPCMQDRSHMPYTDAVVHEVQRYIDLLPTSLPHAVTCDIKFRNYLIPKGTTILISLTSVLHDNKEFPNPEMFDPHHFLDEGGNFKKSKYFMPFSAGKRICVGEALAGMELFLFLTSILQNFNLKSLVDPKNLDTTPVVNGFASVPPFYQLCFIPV

Row | Structure (SMILES) | AC50 | activity, negative = inhibition
1 | Cc1ccc(N(CCC#N)C(=O)CSc2ccc3c(c2)OCCO3)cc1 | 5.01 µM (active) | –
2 | CC1(CCC#N)N=C(SCCC#N)N(c2ccccc2)C1=O (centres undefined) | inactive | –
3 | C=CCn1c(-c2cccn(Cc3ccccc3)c2=O)n[nH]c1=S | inactive | –
4 | O=S(=O)(c1ccc(Cl)s1)N1CCc2ccccc2C1 | 28.2 µM (active) | –
5 | Fc1cccc(/C=N\N=C/c2cccc(F)c2)c1 | inactive | –
6 | CCN(C(=O)c1cnc(N2CCN(c3ncccn3)CC2)c2ccccc12)c1cccc(Cl)c1 | 3.16 µM (active) | –
7 | Cn1cc(-c2nc3cnc(Oc4ccccc4)nc3n(Cc3cccs3)c2=O)c2ccccc21 | inactive | –
8 | Cc1nc2c(C(=O)NCCC(C)C)c[nH]n2c(=O)c1Cc1ccccc1F | 2.82 µM (active) | –
9 | CS(=O)(=O)Nc1c(O)ccc2c1CCC[C@H]2C1=NCCN1 | inactive | –
10 | O=C(Nc1cccc(C(=O)Nc2ccc(S(=O)(=O)O)c3cc(S(=O)(=O)O)cc(S(=O)(=O)O)c23)c1)Nc1cccc(C(=O)Nc2ccc(S(=O)(=O)O)c3cc(S(=O)(=O)O)cc(S(=O)(=O)O)c23)c1 | inactive | –
11 | COc1ccc(C(C)=O)c(OC(=O)c2ccco2)c1 | inactive | –
12 | COc1ccc2nc(NC(C)=O)sc2c1 | inactive | –
13 | CO[C@]1(NC(=O)[C@H](C(=O)O)c2ccc(O)cc2)C(=O)N2C(C(=O)O)=C(CSc3nnnn3C)CO[C@H]21 | – | 12.5% [at 25.6 µM]
14 | c1ccc(CN(CC2=NCCN2)c2ccccc2)cc1 | inactive | –
15 | CN1CCN(C2CC(=O)N(Cc3ccc(N4CCCC4=O)cc3)C2=O)CC1 (centres undefined) | inactive | –
16 | COc1ccccc1-c1cc(NCc2cccc(C)c2)ncn1 | – | 0.571% [at 2.29 µM]
17 | Nc1c(S(N)(=O)=O)cc(S(N)(=O)=O)cc1S(N)(=O)=O | – | -3.4% [at 11.4 µM]
18 | CN(C)c1ncc2ncc(=O)n(Cc3ccc(F)cc3)c2n1 | 10 µM (active) | –
19 | CN(C)C(=O)Oc1cccc([N+](C)(C)C)c1 | inactive | –
20 | O=C(c1ccccc1)c1c[nH]c(C(=O)NCc2cccnc2)c1 | 11.2 µM (active) | –
21 | Cc1cccc2nc(C(F)(F)F)nc(=O)n12 | inactive | –
22 | COc1cccc(-c2cncnc2NCCN2CCOCC2)c1 | – | 1.81% [at 2.29 µM]
23 | COc1ccc(CNc2ncnc3ccc(-c4cccnc4)cc23)c(OC)c1 | – | -24.5% [at 2.29 µM]

Row | Structure (SMILES) | AC50 | activity, negative = inhibition
24 | CC(=O)NCCNc1ncncc1-c1ccc(N(C)C)cc1 | – | -1.01% [at 2.29 µM]
25 | CO[C@@H]1COC(=O)C/C=C\[C@@H](C)[C@H](OC)COC(=O)[C@@H](C)COC(=O)C/C=C\[C@H]1C | – | 11.9% [at 11.4 µM]
26 | CCOC(=O)c1oc2ccccc2c1NC(=O)c1cc(OC)cc(OC)c1 | 14.1 µM (active) | –
27 | Cc1ccc(S(=O)(=O)NC(=O)NN2C[C@H]3CCC[C@@H]3C2)cc1 | inactive | –
28 | Cn1cccc1C(=O)N1CCC2(CC1)CN(c1ccccn1)C2 | inactive | –
29 | Cc1ccc(S(=O)(=O)CC#CCOC(=O)c2ccc([N+](=O)[O-])cc2)cc1 | 5.62 µM (active) | –
30 | O=[N+]([O-])c1ccc(CSc2ncnc3c2ncn3[C@@H]2O[C@@H](CO)[C@@H](O)[C@H]2O)cc1 | inactive | –
31 | N#Cc1ccc(CN2CC3(CCN(C(=O)c4cccc(F)c4)CC3)C2)cc1 | inactive | –
32 | CCCCOC(OCCCC)[C@H](O)CSc1ccc2ccccc2c1 | 2 µM (active) | –
33 | COC(=O)C1CCC(C)(C(=O)Nc2ccccc2)C1(C)C (centres undefined) | 7.94 µM (active) | –
34 | COc1ccc(NC(=O)N2CC[C@@]3(CCCN(C(=O)c4cccn4C)C3)C2)cc1 | inactive | –
35 | Cc1ccc(/C=N/NC(=O)c2cccs2)cc1[N+](=O)[O-] | 3.98 µM (active) | –
36 | c1nc(NCCN2CCOCC2)c2cc(-c3ccoc3)ccc2n1 | – | -2.85% [at 2.29 µM]
37 | CC(=O)N1CCC2(CC1)CN(C(=O)Nc1cccc(C#N)c1)C2 | inactive | –
38 | CC(=O)OC[C@@H]1O[C@H](CCO/N=C\[C@@H](C)[C@H](OCc2ccccc2)C(C)C)C=C[C@@H]1OC(C)=O | – | -15.4% [at 11.4 µM]
39 | COc1cc(/C=N/NC(N)=O)c(Br)cc1OCC(=O)Nc1ccccc1C | 3.16 µM (active) | –
40 | O=C(N/N=C/C=C/c1ccccc1)c1cc2c(ccc3ccccc32)o1 | inactive | –
41 | CCn1c(SCC(=O)Nc2sc3c(c2C#N)CCC(C(C)(C)C)C3)nnc1-c1ccco1 (centres undefined) | 8.91 µM (active) | –
42 | CS(=O)(=O)Nc1cccc(-c2nccc(-n3ccnc3)n2)c1 | – | -8.16% [at 2.29 µM]
43 | Cn1c(=S)c2[nH]c(SCCN3C(=O)c4ccccc4C3=O)nc2n(C)c1=O | – | -3.8% [at 11.4 µM]
44 | CC(C)OC(=O)C(C#N)c1nc2ccccc2nc1N1CCN(Cc2ccccc2)CC1 (centres undefined) | 2.82 µM (active) | –
45 | COc1ccc(N2C(=O)CCC(C(=O)O)C2c2ccc(F)cc2)cc1 (centres undefined) | inactive | –
46 | N[C@@H](Cc1ccc(O)c(O)c1)C(=O)O | inactive | –

Row | Structure (SMILES) | AC50 | activity, negative = inhibition
47 | CCn1c(SCc2nc3ccccc3[nH]2)nnc1-c1ccc(OC)cc1 | 12.6 µM (active) | –
48 | CC(O)(P(=O)(O)O)P(=O)(O)O | inactive | –
49 | Cc1cc(OCC(F)(F)C(F)(F)C(F)(F)C(F)(F)C(F)(F)C(F)F)nc(N)n1 | 12.6 µM (active) | –
50 | COC(=O)[C@@]1(Cc2ccc(F)cc2)[C@H]2c3cc(C(=O)N4CCCC4)n(Cc4ccc(Cl)c(C(F)(F)F)c4)c3C[C@H]2CN1C(=O)c1ccccc1 | 12.6 µM (active) | –
51 | Cn1c(=O)c(-c2ccccc2)nc2cncnc21 | inactive | –
52 | O=C(O)[C@@H](Cc1c[nH]c2ccccc12)C(=O)NO | – | -10.3% [at 11.4 µM]
53 | Cc1nc2cnc(N3CCN(C)CC3)nc2n(Cc2ccc(F)cc2)c1=O | inactive | –
54 | COC(=O)[C@@]1(Cc2ccc(F)cc2)[C@H]2c3cc(C(=O)N4CCCC4)n(CCCNc4ncc(C(F)(F)F)cc4Cl)c3C[C@H]2CN1C(=O)c1ccccc1 | 3.16 µM (active) | –
55 | Cc1ccc(S(N)(=O)=O)cc1NC(=O)/C=C/c1cccs1 | inactive | –
56 | CCOc1cc(NC(=S)Nc2ccccc2)c(OCC)cc1NC(=O)c1ccc(OC)cc1 | 1.78 µM (active) | –
57 | COc1ccc(C2C(C(=O)N3CCOCC3)CCC(=O)N2c2ccc(OC)cc2)cc1 (centres undefined) | inactive | –
58 | Cn1cc(-c2nc3cnc(N4CCNCC4)nc3n(CCc3ccccc3)c2=O)c2ccccc21 | 10 µM (active) | –
59 | CCN(c1ccc(NC(=O)COC(=O)c2ccc3ccccc3n2)cc1)C(C)C | 20 µM (active) | –
60 | O=C(COc1cccc2ccccc12)N1c2ccccc2CCc2ccccc21 | 2.82 µM (active) | –
61 | COCCNC(=O)COc1ccc(Oc2ccccc2)cc1 | 0.316 µM (active) | –
62 | O=C(NCCc1ccc(Cl)cc1)Nc1cccc(Cl)c1 | 3.98 µM (active) | –
63 | CCCSc1nnc2n(N)c(=O)c3ccccc3n12 | inactive | –
64 | CCOc1c2ccc(C(=O)NCCCCc3ccccc3)cc2nn1CC | 11.2 µM (active) | –
65 | COC(=O)Cn1cnc(=O)c(C#N)c1/C=C/N(C)C | inactive | –
66 | CCCCCOc1ccc(C(=O)NCC2(c3ccccc3)CCOCC2)cc1 | 2.82 µM (active) | –
67 | CCOC(=O)CCN1C(=O)[C@H]2[C@H]3[C@H](O)[C@H](O)C/C(=N/OC[C@@H](O)COCc4ccco4)[C@H]3CC[C@@H]2C1=O | – | 10.4% [at 11.4 µM]
68 | COc1cccc(C(c2c(C)[nH]n(-c3ccccc3)c2=O)c2c(C)[nH]n(-c3ccccc3)c2=O)c1O | inactive | –
69 | O=S(=O)(O)[C@@H](CO)c1ccccc1 (tested in a mixture with another compound) | – | -2.54% [at 11.4 µM]
